Only some compounds are listed: those with a hit (about 6% of all), similar ones and a draw of the others.
Tau ThT inhib = qHTS for Inhibitors of Tau Fibril Formation, Thioflavin T Binding; 270,000 tested, 2.1% active; Potency, µM (top dose mostly 57.4 µM), most hits filed as inhibitors; Microtubule-associated protein tau (Homo sapiens), P10636; recombinant tau K18 P301L, heparin-induced fibrillization, ThT fluorescence; AID 1460, 2008; note: nearly all actives have a fitted effect of over 55% in size
Target sequence (P10636 561-689 P618L limits assumed): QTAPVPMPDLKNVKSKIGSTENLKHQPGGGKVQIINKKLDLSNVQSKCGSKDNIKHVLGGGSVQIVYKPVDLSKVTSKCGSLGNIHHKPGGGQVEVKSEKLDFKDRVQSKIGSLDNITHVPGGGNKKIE
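K18 P301L tau (15 uM + 0.24 uM Alexa 594-tagged), heparin 20 uM, NaOAc pH 7, 6 h 37 C; ThT 30 uM, 1 h RT, ex 450/em 510 nm.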
VDR inhibitor = Inhibitors of the vitamin D receptor (VDR): qHTS. VDR-SRC2-3 peptide fluorescence polarization, 2 h. Potency, µM, actives largely listed as inhibitors. 400,000 tested, 0.93% active. AID 504847, 2011
Target sequence (P11473 whole entry, looked up): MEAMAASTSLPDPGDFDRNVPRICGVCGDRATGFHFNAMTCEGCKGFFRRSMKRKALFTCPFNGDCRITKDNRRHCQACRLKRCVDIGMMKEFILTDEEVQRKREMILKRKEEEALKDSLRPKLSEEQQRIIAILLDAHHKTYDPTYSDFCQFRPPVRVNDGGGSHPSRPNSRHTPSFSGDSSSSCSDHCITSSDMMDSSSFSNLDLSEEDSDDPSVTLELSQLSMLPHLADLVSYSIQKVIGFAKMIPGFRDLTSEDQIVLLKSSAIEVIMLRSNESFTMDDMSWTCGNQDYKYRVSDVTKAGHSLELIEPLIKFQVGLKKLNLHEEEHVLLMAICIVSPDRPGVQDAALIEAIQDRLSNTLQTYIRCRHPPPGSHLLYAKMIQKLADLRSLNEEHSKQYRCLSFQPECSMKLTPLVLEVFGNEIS
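The screen uses fluorescence polarization to detect compounds that interfere with recruitment of the SRC2-3 coactivator peptide to VDR; plates are read after 2 h at room temperature.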
PLK1 PBD inh = qHTS for Inhibitors of PLK1-PDB (polo-like kinase 1 - polo-box domain): Primary Screen; Serine/threonine-protein kinase PLK1 (Homo sapiens), P53350; Plk1 PBD binding of FITC phosphopeptide, fluorescence polarization; Potency, µM, actives largely listed as inhibitors; 360,000 tested, 2.8% active; note: series mostly up to about 57 µM; nearly all actives have a fitted effect of over 65% in size
Tau FP inhib = qHTS for Inhibitors of Tau Fibril Formation, Fluorescence Polarization | Microtubule-associated protein tau (Homo sapiens), P10636 | K18 P301L tau heparin fibrillization, Alexa594 FP, 6 h | Potency, µM (top dose mostly 57.7 µM), most hits filed as inhibitors | 280,000 tested, 0.39% active; note: nearly all actives have a fitted effect of over 55% in size
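Human tau K18 […] P301L fragment, 15 uM unlabeled plus 0.24 uM Alexa 594-labeled tau (final), with compound and 20 uM heparin in 100 mM sodium acetate pH 7; 6 hr at 37 C, then Alexa 594 FP read.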
Tau fluor cs = Counterscreen qHTS for Inhibitors of Tau Fibril Formation, Fluorescence Polarization | tau K18 P301L (four-repeat tau fragment) Alexa594 fluorescence, heparin fibrillization | Potency, µM (titrated, usually from 57.7 µM) | 280,000 tested, 0.93% active; note: nearly all actives have a fitted effect of over 55% in size
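Human K18 P301L tau (15 uM unlabeled plus 0.24 uM Alexa 594-labeled, final) in 100 mM sodium acetate pH 7 was mixed with compound and 20 uM heparin and incubated 6 hr at 37 C.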
Sfp PPTase inh = qHTS Assay for Inhibitors of Bacillus subtilis Sfp phosphopantetheinyl transferase (PPTase); 310,000 tested, 3.5% active; Potency, µM, most hits filed as inhibitors; Biochemical Sfp PPTase activity, qHTS;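 note: the enzyme is Sfp with the accession as filed and its product quenches rhodamine fluorescence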
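After 15 min at room temperature with compound, 15 nM Sfp received 5 uM rhodamine-CoA plus 12.5 uM BHQ-2-ybbR (50 mM Hepes pH 7.6, 10 mM MgCl2). Rate came from the fluorescence difference over 30 min, ex 525/em 598 nm.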
Of the large screens only hits and unclear results are named; the others gave an inactive call; [ ] = another dose, or the depositor's remark. Calls come from the whole dose curve; as a rule, active = well fitted curve in the direction sought with a large enough effect; inconclusive = small, poorly fitted or top-dose-only effect, or another doubt; inactive = no such curve, though single readings can be large; an effect the other way counts as inactive or inconclusive.

COc1cc(C(=O)Nc2c(C(=O)Nc3ccccc3F)oc3ccccc23)cc(OC)c1OC	none (no result: PLK1 PBD inh, Sfp PPTase inh)
Oc1ccc(Br)cc1CNc1ccccn1	VDR inhibitor inconclusive, PLK1 PBD inh 16.8µM
Cc1[nH]c2ccccc2c1C(=O)CSC(=S)N1CCCCC1	Tau ThT inhib inconclusive, Tau FP inhib 39.8µM, Tau fluor cs 22.4µM[quencher]
CC(=O)Nc1cccc(NS(=O)(=O)c2ccc3c(c2)CCC(=O)N3)c1	none (no result: Tau ThT inhib, VDR inhibitor, Tau FP inhib, Tau fluor cs, Sfp PPTase inh)
C[C@@H](O)[C@@H]1C(=O)N2C(C(=O)O)=C([C@H]3CCCO3)S[C@H]12	Sfp PPTase inh 79µM (no result: Tau ThT inhib, VDR inhibitor, PLK1 PBD inh, Tau FP inhib, Tau fluor cs)
Cc1cc(=O)c2c(O)c3c(O)cc(O)c4c5c(O)cc(O)c6c(O)c7c(=O)cc(C)c8c1c2c(c34)c(c65)c78	Tau ThT inhib 14.1µM, VDR inhibitor inconclusive, Tau FP inhib inconclusive, Tau fluor cs 4.47µM[quencher], Sfp PPTase inh 50.1µM (no result: PLK1 PBD inh)
CCOc1ccc(-c2nnc(N(CC)C(=O)C3CCC3)s2)cc1	PLK1 PBD inh inconclusive, Sfp PPTase inh 40µM
COC(=O)c1ccc(NC(=O)CSc2nccn2Cc2ccc(Cl)cc2)cc1	none (no result: PLK1 PBD inh, Sfp PPTase inh)
S=C(Nc1ccccc1)Nc1nc2ccccc2n1CCOc1ccc(Br)cc1	none
CCC(=O)OCCNc1cc(Sc2nc3ccccc3[nH]2)c2nonc2c1[N+](=O)[O-]	Tau ThT inhib 8.9µM, VDR inhibitor inconclusive, PLK1 PBD inh 1.2µM, Tau FP inhib inconclusive, Tau fluor cs inconclusive, Sfp PPTase inh 18µM
Cc1ccc(SCc2[nH]nc3c2C(c2ccco2)C(C#N)=C(N)O3)cc1 (stereo not drawn)	Tau ThT inhib 20µM, PLK1 PBD inh 9.47µM, Tau FP inhib inconclusive, Tau fluor cs inconclusive
COc1ccc(N2C(=O)[C@H]3[C@@H](C2=O)C2c4ccccc4C=NN2[C@H]3C(=O)C(C)(C)C)cc1 (stereo partly drawn)	none (no result: Tau ThT inhib)
Cc1cc(C)c(NC(=O)CSc2nc3nc(C)cc(C)n3n2)c(C)c1	none (no result: PLK1 PBD inh, Sfp PPTase inh)
CC[C@]12c3[nH]c4ccccc4c3CCN1C(=O)C(CC(=O)NC/C=C(\C)CCC=C(C)C)C[C@@H]2C(=O)N1CCN(C(=O)c2ccco2)CC1 (stereo partly drawn)	none (no result: Tau ThT inhib, Tau FP inhib, Tau fluor cs, Sfp PPTase inh)
CC1=C(C#N)c2nc(N)c(C#N)c(C)c2/C1=C\c1ccc(OCC(=O)O)c(Cl)c1	Tau ThT inhib 16µM, PLK1 PBD inh 8.4µM, Tau FP inhib inconclusive, Tau fluor cs inconclusive, Sfp PPTase inh inconclusive
COc1ccc(C(N)c2csc(Nc3nncc4ccccc34)n2)cc1 (stereo not drawn)	none (no result: Tau ThT inhib, VDR inhibitor, Tau FP inhib, Tau fluor cs, Sfp PPTase inh)
COc1cc(OC)c(NC(=O)CN2C(=O)CCn3nc(-c4cccn4C)cc32)cc1Cl	none (no result: PLK1 PBD inh, Sfp PPTase inh)
Cc1ccc(CNC(=O)c2ccc3nc(SCc4ccc(F)cc4)[nH]c3c2)cc1	Tau FP inhib 22µM, Tau fluor cs inconclusive (no result: PLK1 PBD inh, Sfp PPTase inh)
COc1ccc(N/C=C2\CCc3ccccc3C2=O)cc1	Tau ThT inhib 0.89µM, Tau fluor cs 28µM[quencher], Sfp PPTase inh 56µM
O=C(O)C1=C(CSc2nnnn2CS(=O)(=O)O)CS[C@@H]2[C@H](NC(=O)[C@H](O)c3ccccc3)C(=O)N12	VDR inhibitor 40µM, Sfp PPTase inh 79µM (no result: Tau ThT inhib, PLK1 PBD inh, Tau FP inhib, Tau fluor cs)
CCOC(=O)Cn1cc(/C=C/[N+](=O)[O-])c2ccccc21	Tau ThT inhib inconclusive, VDR inhibitor inconclusive, PLK1 PBD inh inconclusive
c1ccc(-c2ccc(N3CC4(CCNCC4)C3)cc2)cc1	Sfp PPTase inh inconclusive (no result: Tau ThT inhib, PLK1 PBD inh, Tau FP inhib, Tau fluor cs)
Cc1ccc(C)c(S(=O)(=O)N2CCN(C(=O)CCC(=O)c3cc(C)sc3C)CC2)c1	none (no result: Tau ThT inhib, Tau FP inhib, Tau fluor cs, Sfp PPTase inh)
CCC(=O)Nc1ccc(Cl)c(NC(=S)NC(=O)COc2ccc(Cl)cc2)c1	none
O=C1/C(=C/c2ccccc2)CN(C(=O)CCN2CCOCC2)C/C1=C\c1ccccc1	VDR inhibitor inconclusive (no result: Tau ThT inhib, Tau FP inhib, Tau fluor cs, Sfp PPTase inh)

High-throughput results: PubChem, National Center for Advancing Translational Sciences (NCATS)
